In PubChem BioAssay AID2685 (National Center for Advancing Translational Sciences (NCATS), 2010):
The campaign covered roughly 320,000 compounds. About 2,100 (0.66%) were called active. Not shown: some 53% with an inconclusive outcome. Calls follow the shape of the dose curve; as a rule, active = well fitted inhibition curve with a large enough effect in the signal ratio, with a control signal flat (not every such curve was filed as active); inconclusive = small, poorly fitted or top-dose-only effect, or effect the other way, or a change in a side signal; inactive = flat fitted curve, though single readings scatter; the % refers to the signal ratio. What follows is part of a selection rich in actives, with near analogues and random picks from the rest.

Test: qHTS Assay for Lipid Storage Modulators in Drosophila S3 Cells;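 as to cell number change: cells counted by Cell Tracker Red CMTPX staining in the red channel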; as to lipid storage change, negative = inhibition: % is scaled to controls: 0 for no effect and ±100 for the full control effect
Settings: BODIPY lipid droplet fluorescence, 18-24 h, cells fed with added oleic acid; cell number change: measured here: cell count max response; series mostly up to 46.1 µM; lipid storage change, negative = inhibition: at the top concentration
Outline: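 Drosophila S3 cells loaded with oleic acid (400 uM, as added) and compounds at several concentrations; lipid droplets imaged by 488-nm laser-scanning cytometry, 500–530 nm intensity and object ratio to cell channel. Percent activity normalized to 20 uM Triacsin C.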
Potency is read from the fitted curve at half-maximal effect.

Structure (SMILES)	lipid storage change, negative = inhibition	cell number change [%]	Potency	outcome
CC[C@H](C)NC(=O)CCCCCn1c(=S)[nH]c2c([nH]c3ccc(OC)cc32)c1=O	–	-11.2	–	inactive
Cc1ccc(/C=N/NC(=O)c2nnn(-c3nonc3N)c2-c2ccccc2)o1	–	4.2	–	inactive
COC(=O)c1ccc(C2c3[nH]c4ccccc4c3C[C@H]3C(=O)N(C4CC4)CC(=O)N23)cc1 (some centres not stated)	12.4% (inactive)	-1.73	–	–
CSC(=NC1CCCCC1)NS(=O)(=O)c1ccccc1	–	–	–	inactive
Cc1cc(C)nc(Sc2ccc([N+](=O)[O-])cc2[N+](=O)[O-])n1	–	-6.83	16.4 µM (active)	–
Cc1cc(C)c2nc(NC3=NCN(CCN4CCOCC4)CN3)nc(C)c2c1	–	3.72	25.9 µM (active)	–
COc1ccc(C(=O)NCCCCCC(=O)O)cc1OC	–	-16	9.2 µM (active)	–
O=C(O)Cc1sc(Nc2cccc3ccccc23)nc1-c1ccc(F)cc1	-9.11% (inactive)	12.9	–	–
CCOCCCNC(=O)c1ccc2c(c1)N=C(CC)c1cc(Br)ccc1S2	1.52% (inactive)	13.2	–	–
CC(O)CCc1nc2ccc(C(=O)O)cc2[nH]1 (configuration not stated)	-7.1% (inactive)	3.44	–	–
CC(=O)c1cccc(NC(=O)Nc2ccc(C(=O)N3CCCC3)cc2)c1	-1.01% (inactive)	14.3	–	–
O=C(OCc1ccc(Cl)cc1)c1cnccn1	–	23.8	7.31 µM (active)	–
CC(C)CC(=O)Nc1ccc(C(=O)CN2CCN(c3ccc(O)cc3)CC2)cc1	–	-10.4	4.61 µM (active)	–
COc1ccc(C2/C=C\CN(S(=O)(=O)/C=C/c3ccccc3)[C@H](Cc3ccccc3)C(=O)N2Cc2ccc(F)cc2)cc1 (some centres not stated)	13.6% (inactive)	2.68	–	–
CCOC(=O)C1CCCN(C(=O)c2cc(S(=O)(=O)Nc3ccccc3OC)ccc2C)C1 (configuration not stated)	–	12	–	inactive
Cc1nc(Cl)sc1C(=O)Nc1ccc(C(C)(C)C)cc1	–	1.1	7.31 µM (active)	–
CCc1ccc(NC(=O)C(=S)NC2CCCCC2)cc1	0.149% (inactive)	1.88	–	–
O=C(N/N=C/c1cccc([N+](=O)[O-])c1)c1ccc(Br)cc1	-16.9% (inactive)	0.144	–	–
CCC(C)Sc1ccc(-c2nc3ccc(C)cn3c2NC2CCCCC2)cc1 (configuration not stated)	15.5% (inactive)	-1.01	–	–
CNc1cc([N+](=O)[O-])ccc1N/C=C/C(=O)c1cccs1	-0.527% (inactive)	-14.6	–	–
O=S(=O)(c1cccc2cccnc12)N(CCO)CCO	-7.46% (inactive)	-16.7	–	–
O=[N+]([O-])c1ccc(/C=N/Nc2nc(N3CCCCC3)nc(N3CCCCC3)n2)cc1	11.3% (inactive)	-0.784	–	–
Cc1cc(NC(=O)CSc2nc(=O)n3cc(Cl)ccc3n2)no1	0.863% [at 0.0737 µM] (inactive)	13.5	–	–

Structure (SMILES)	lipid storage change, negative = inhibition	cell number change [%]	Potency	outcome
c1ccc(CN2CCC(N3CCC(N4CCCCCC4)CC3)CC2)cc1	–	-20.6	0.82 µM (active)	–
O=C(CCC1CCCC1)Nc1ccccc1-c1ccccc1	4.16% (inactive)	-0.161	–	–
COc1ccc(S(=O)(=O)CCC(=O)Nc2ccc(OC)cc2OC)cc1	-2.2% (inactive)	-8.69	–	–
COc1ccc(CNC(=O)c2ccc3c(c2)NC(=O)C(C)S3)cc1 (configuration not stated)	-0.216% (inactive)	-2.51	–	–
O=C(c1nc2ccccn2c1CNCCCn1ncc2ccccc21)N1CCOCC1	7.24% (inactive)	25.5	–	–
COC(CNC(=O)c1ccc(N2CCC3(CC2)OCCO3)c([N+](=O)[O-])c1)OC	-23.4% (inactive)	-9.81	–	–
CCN(C(=O)COC(=O)CCCOc1ccccc1)c1c(N)n(Cc2ccccc2)c(=O)[nH]c1=O	-0.952% (inactive)	-12.5	–	–
CCCCSc1nnc([C@@H]2CCCN2C(=O)OC(C)(C)C)o1	11.2% (inactive)	-21.2	–	–
C=CCN1C(=O)C2(OCCCO2)c2cc(Cl)ccc21	–	7.73	4.11 µM (active)	–
CCc1ccc(OCCn2ccnc2)cc1	12.1% (inactive)	-22.2	–	–
CC(C)c1nnc(NC(=O)c2nc(S(=O)(=O)Cc3ccccc3F)ncc2Cl)s1	–	-17.7	1.64 µM (active)	–
COc1cc(C(=O)NCC(=O)OCC(=O)Nc2ncc(Cl)cc2Cl)cc(OC)c1OC	19.4% (inactive)	–	–	–
O=C(CCC(=O)OC(C(=O)c1ccccc1)c1ccccc1)Nc1ccccc1 (configuration not stated)	–	-23.6	0.731 µM (active)	–
CC(=O)N1CCCc2cc(S(=O)(=O)NC(C(=O)NC3CCCCC3)C(C)C)ccc21 (configuration not stated)	-0.23% (inactive)	13.4	–	–
CCN=C1SC(C(=O)Nc2cccc(C)c2)CC(=O)N1CC (configuration not stated)	3.18% (inactive)	-13.5	–	–
COc1ccc(CCNC(=O)C(=O)N2CCCCC2)cc1OC	-1.78% (inactive)	6.42	–	–
COC(=O)c1ccc(NC(=O)CN2CCCC2)cc1	-7.98% (inactive)	-13.3	–	–
COC(=O)CCc1sc(Nc2ccccc2)nc1-c1ccc(OC)cc1	1.84% (inactive)	-8.54	–	–
COc1ccc(CC2(CO)CCN(C(C)Cc3ccc(Cl)cc3)CC2)cc1 (configuration not stated)	-5.1% (inactive)	-1.88	–	–
CC1(C)Cc2c(cnn2-c2ccc(F)cc2)C(NC(=O)c2ccoc2)C1 (configuration not stated)	22% (inactive)	6.57	–	–
CCOc1ccc(C(C(=O)NCC2CCCO2)N(Cc2cccnc2)C(=O)c2snc(C(N)=O)c2N)cc1 (configuration not stated)	–	-2.82	–	inactive
COC(=O)C1=C(C)N(C2CCCC2)C(=O)C1(NC(C)=O)C(F)(F)F (configuration not stated)	–	–	–	inactive
Cc1ccc(N(C(=O)Cc2cccs2)C(C(=O)NC2CCCCC2)c2ccccn2)cc1C (configuration not stated)	-10.6% (inactive)	4.06	–	–

Structure (SMILES)	lipid storage change, negative = inhibition	cell number change [%]	Potency	outcome
NNC(=O)c1ccc2[nH]c3c(c2c1)CCCC3	6.92% (inactive)	7	–	–
O=C(COc1nsnc1N1CCOCC1)N1CCOCC1	-15% (inactive)	-23.3	–	–
COC(=O)C1=C(C)N(C(C)C)C(=O)C1(NC(=O)C1CCCCC1)C(F)(F)F (configuration not stated)	–	24.5	25.9 µM (active)	–
O=C(NCCOc1nc(N2CCCCC2)nc(N2CCCCC2)n1)Nc1ccccc1	-1.62% (inactive)	0.327	–	–
O=c1oc(-c2cccs2)nc2sc3c(c12)CCC3	-1.18% (inactive)	1.06	–	–
CCOc1ccc(CCNC(=O)c2nnc(Cc3ccc(F)cc3)o2)cc1OCC	5.14% (inactive)	-1.72	–	–
CCCCn1c(SCC(=O)NCc2ccco2)nnc1-c1ccco1	-2.67% (inactive)	-17	–	–
O=C(N/N=C/c1ccccc1C(=O)O)c1cccc(S(=O)(=O)N2CCOCC2)c1	4.8% (inactive)	10.2	–	–
COc1ccc(C(=O)N2CCCC(C(N)=O)C2)cc1S(=O)(=O)N1CCOCC1 (configuration not stated)	-1.8% (inactive)	10.1	–	–
CCCCCOC(=O)c1ccccc1C(=O)O	–	16.1	–	inactive
COCCn1c(=S)[nH]c2cc(C(=O)NCCc3ccccc3)ccc2c1=O	–	-6.13	2.31 µM (active)	–
Cc1ccc(C(=O)Nc2cccc(C(=O)NC3CCCC3)c2)cc1	–	21.4	14.6 µM (active)	–
CC(C)(C)c1ccc(C(=O)N/N=C2\C3CN4CCN(C3)CC2(c2ccccc2)C4)cc1	23.5% (inactive)	8.22	–	–
CCCC(C(=O)NC1CCCC1)N(C(=O)c1snc(C(N)=O)c1N)c1ccc(F)cc1 (configuration not stated)	–	-10.5	–	inactive
CC(=O)Nc1ccc(OCCCNC(=O)c2c(-c3ccccc3)noc2C)cc1	-5.94% (inactive)	-3.99	–	–
c1ccc(CCCNCC2COc3ccccc3O2)cc1 (configuration not stated)	10.6% (inactive)	19.8	–	–
COc1ccc(C(C)NC(=O)C2C(=O)NC3(C)CC2c2ccccc2O3)cc1 (configuration not stated)	9.39% (inactive)	-6.03	–	–
COC(=O)c1sc(=S)n(-c2cccc(Cl)c2)c1N	10.6% (inactive)	-15.4	–	–
CNC(=O)NNC(=O)c1onc(-c2c(Cl)cccc2Cl)c1C(=O)OC	4.68% (inactive)	19.9	–	–
Cc1ccccc1OCC(=O)Nc1c2c(nn1C(C)(C)C)CS(=O)(=O)C2	-10.3% (inactive)	-4.53	–	–
COc1ccc(CNc2nc3ccccc3n2Cc2ccc(Cl)cc2)cc1OC	–	-0.354	–	inactive
O=C(O)/C(=C\C(=O)c1ccccc1)Nc1ccccc1	19.7% (inactive)	1.05	–	–
Cn1c(=O)c2sccc2n2c(CCCC(=O)NCc3ccc4c(c3)OCO4)nnc12	3.09% (inactive)	-24.9	–	–

Structure (SMILES)	lipid storage change, negative = inhibition	cell number change [%]	Potency	outcome
CCOC(=O)C1CCN(c2cc3c(cc2NC(=O)c2ccccc2)n(C)c(=O)n3C)CC1	–	–	3.66 µM (active)	–
CCOC(=O)c1sc2nc(C)nc(SCC(=O)N(CC)C3CCS(=O)(=O)C3)c2c1C (configuration not stated)	1.68% (inactive)	-1.32	–	–
Cc1cc(=O)oc2c3c(cc(OCC(=O)NCC(=O)O)c12)OC(C)(C)CC3	7.78% (inactive)	13.8	–	–
CC(C)CNC(=O)CSc1nnc(-c2ccccn2)n1Cc1ccccc1	0.755% (inactive)	-1.23	–	–
Cc1n[nH]c(C)c1C(=O)CC1(O)C(=O)N(CCc2ccccc2)c2ccc(Br)cc21 (configuration not stated)	10.4% (inactive)	12.8	–	–
Cc1ccccc1NC(=S)NC(C)CCc1ccccc1 (configuration not stated)	-12% (inactive)	-4.86	–	–
CN=C1S/C(=C\c2ccc(N3CCCC3)c(F)c2)C(=O)N1C	4.4% [at 9.22 µM] (inactive)	2.34	–	–
COc1ccc(C(=O)NCCNc2nc3ccc(C)cc3cc2C#N)cc1	–	-23.8	20.6 µM (active)	–
CC(NC(=O)c1ccco1)c1nc(-c2ccc(Cl)cc2)no1 (configuration not stated)	–	–	–	inactive
Cc1ccc2[nH]c(O)c(N=NC(N)=S)c2c1	-0.73% (inactive)	9.04	–	–
O=C(N/N=C\c1cn(-c2ccccc2)nc1-c1ccccc1)c1ccc(Br)o1	–	6.81	23.1 µM (active)	–
O=C(NC1CCCC1)C(c1ccc(F)cc1)N(C(=O)c1csnn1)C1CC1 (configuration not stated)	–	-11.5	–	inactive
COC(=O)c1cn(NC(=O)c2ccncc2)c(=O)c2ccccc12	12.8% (inactive)	-18.7	–	–
COc1ccc(/C=N/OCC(=O)N2CC3(C)CC2CC(C)(C)C3)cc1 (configuration not stated)	0.198% (inactive)	10.1	–	–
CCc1cccc(CC)c1-n1c(SCC(=O)N2CCc3ccccc3C2)nnc1-c1cccnc1	–	1.33	16.4 µM (active)	–
CN1c2ccsc2C(O)=C(C(=S)Nc2ccccc2)S1(=O)=O	–	15.4	18.4 µM (active)	–
CC(C)CC(NC(=O)C(NC(=O)OC(C)(C)C)C(C)C)C(N)=O (configuration not stated)	25.3% (inactive)	1.19	–	–
O=C(Nc1ccc(COc2ccccc2)cc1)c1cccc([N+](=O)[O-])c1	-6.34% (inactive)	-16.9	–	–
CCc1nnc(NC(=O)Cc2ccc(OC)c(OC)c2)s1	–	9.15	–	inactive
Cc1ccc(C)c(OCc2nnc(SCC(=O)NCc3ccc4c(c3)OCO4)o2)c1	5.42% (inactive)	17.4	–	–
CCC(C)[C@@H](N)C(=O)N/N=C/c1cccc2nccnc12 (some centres not stated)	–	-7.62	–	inactive
COc1ccc(NC(=O)C2CCCN(C(=O)Nc3ccc(OC)cc3)C2)cc1 (configuration not stated)	–	16.7	1.03 µM (active)	–
